Assay results as given in ChEMBL document CHEMBL1157539, “Thousands of chemical starting points for antimalarial lead identification” (Nature, 2010).

Experiments:
Format in all cases: functional
Plasmodium falciparum [1] = test: GSK_TCMDC: Inhibition of Plasmodium falciparum 3D7 in whole red blood cells, using parasite LDH activity as an index of growth. Test compounds present at 2uM
Plasmodium falciparum [2] = test: GSK_TCMDC: Inhibition of Plasmodium falciparum Dd2 in whole red blood cells, using parasite LDH activity as an index of growth. Test compounds present at 2uM
HepG2 = test: GSK_TCMDC: Percent inhibition of human HepG2 cell line. Test compounds present at 10uM.

Row | SMILES | Inhibition (Plasmodium falciparum [1]) [%] | Inhibition (Plasmodium falciparum [2]) [%] | Inhibition (HepG2) [%]
1 | CCCN(Cc1ccc(C)cc1)Cc1cc(=O)c2cc(Cl)ccc2[nH]1 | 86 | 91 | 51
2 | Cc1cc(C(=O)CSc2nc3ccccc3n2-c2ccccc2)c(C)n1C1CCS(=O)(=O)C1 (stereo not given) | 92 | 0 | 0
3 | CCN(CCCN1CCCCC1)c1cc(C)nc(Nc2ccc(F)c(C(F)(F)F)c2)n1.O=C(O)C(F)(F)F | 100 | 93 | 32
4 | Cc1cccc(Cn2nc(-c3ccccc3)c(N3CCCCC3)cc2=O)c1 | 98 | 0 | 29
5 | COc1ccc(NC(=O)[C@H](Cc2ccccc2)Nc2cc(C)nc(NCCc3ccccn3)n2)cc1.O=C(O)C(F)(F)F | 99 | 39 | 0
6 | CC(C)(C)c1ccc2[nH]c(-c3ccc(C(=O)NC4CCN(Cc5ccccc5)CC4)s3)nc2c1 | 91 | 42 | 24
7 | O=C(Nc1cccc(-c2nn3ccccc3c2-c2ccnc(Nc3cccc(-c4cnco4)c3)n2)c1)C1CCCCC1 | 95 | 99 | 71
8 | Nc1ncc(-c2ccc3nccc(-c4ccncc4)c3c2)cc1S(=O)(=O)N1CCOCC1 | 100 | 99 | 39
9 | N#Cc1ccc(-c2nc(CO)c(C(=O)NCCCCN3CCC(c4ccc5c(c4OCC(N)=O)CCCC5)CC3)s2)cc1 | 92 | 0 | 9
10 | COc1ccc2nc(C)cc(Nc3ccc(Cl)c(Cl)c3)c2c1 | 100 | 99 | 30
11 | CC1(C)N=C(N)N=C(N)C1c1ccc(Cl)c(Cl)c1.Cl (stereo not given) | 95 | 0 | 47
12 | Cl.Oc1ccc2[nH]c(-c3cccs3)nc2c1CN1CCC(O)(c2ccccc2)CC1 | 93 | 69 | 10
13 | CC1(C)N=C(N)N=C(N)N1CCc1ccccc1.Cl | 93 | 0 | 50
14 | O=C(/C=C/c1ccc(C(F)(F)F)cc1)NCCCCCN1CCCN(C(=O)Nc2ccc(Cl)c(C(F)(F)F)c2)CC1 | 99 | 31 | 64
15 | Oc1ccc(-c2ccccc2)cc1CN1CCCCCC1 | 95 | 85 | 6
16 | Cc1ccc(C)c(-n2c(SCC(=O)Nc3ccc(C(N)=O)cc3)nnc2-c2cccc(Cl)c2)c1 | 92 | 91 | 6
17 | CCN1CCC(N(Cc2ccc(-c3ccc(C(F)(F)F)s3)cc2)C(=O)Cn2c(CCc3cccc(F)c3F)nc(=O)c3ccccc32)CC1.O=C(O)C(O)C(O)C(=O)O | 93 | 95 | 47
18 | CCCc1c(Cl)cc(CNCCCNc2nc3ccncc3[nH]2)cc1Cl | 98 | 0 | 23
19 | Cc1cccc2nc(-c3cccc(-c4cccc(NC(=O)Nc5cccc(C#N)c5)c4)c3)[nH]c12 | 100 | 99 | 22
20 | O=C(NC1CC1)c1cnc(N2CCC(c3ccccc3)CC2)c(Cl)c1.O=C(O)C(F)(F)F | 94 | 95 | 6

Row | SMILES | Inhibition (Plasmodium falciparum [1]) [%] | Inhibition (Plasmodium falciparum [2]) [%] | Inhibition (HepG2) [%]
21 | CC(c1cccc(Nc2nccc(-c3c(-c4cccc(NC(=O)c5c(F)cccc5F)c4)nn4ncccc34)n2)c1)S(C)(=O)=O (stereo not given) | 98 | 98 | 79
22 | Br.CCCCCCn1c2c(c(=N)c3c1CCC3)CCC2 | 97 | 83 | 32
23 | S=C(NCCCCCN1CCC(c2c[nH]c3ccccc23)CC1)Nc1cc(Cl)cc(Cl)c1 | 100 | 35 | 25
24 | CC(=O)Oc1c(C2C=CCCC2)c(OC(C)=O)c2ccccc2c1OC(C)=O (stereo not given) | 95 | 79 | 10
25 | CN1CCC(C(=O)Nc2cccc(-c3cccc(-c4nc5cc(F)ccc5[nH]4)c3)c2)CC1 | 100 | 27 | 32
26 | CC(C)NCc1ccc(-c2cccc(NC(=O)c3ccc(C#N)cc3)c2)cc1.O=C(O)C(F)(F)F | 100 | 19 | 8
27 | Fc1ccc2[nH]c(-c3cccc(-c4ccc(CN5CCCCC5)cc4)c3)nc2c1.O=C(O)C(F)(F)F | 99 | 97 | 46
28 | CCNc1cc(C(=O)N[C@@H](Cc2ccccc2)[C@H](O)CNC(C)(C)CCCC(C)C)cc(N2CCCCS2(=O)=O)c1.O=CO | 98 | 98 | 5
29 | O=C(Nc1cccc(OC2CCN(Cc3ccsc3)CC2)c1)c1ccc(C(F)(F)F)cc1.O=C(O)C(F)(F)F | 98 | 5 | 25
30 | Br.CCOC(=O)c1cc(Cl)ccc1OCCCON1C(=N)N=C(N)NC1(C)C | 94 | 95 | 69
31 | CC(C)(C)c1ccc(NC(=O)c2cccc(CN3CCCN(Cc4cccc(O)c4)CC3)c2)cc1.O=C(O)C(F)(F)F | 100 | 69 | 97
32 | O=C(/C=C/c1ccc(Cl)c(Cl)c1)NC1CCC(CN2CCC(c3nc4ccccc4s3)CC2)CC1 (stereo not given) | 87 | 32 | 50
33 | O=C(Cc1ccc[n+]([O-])c1)Nc1cccc(-c2cccc(-c3nc4cc(C(F)(F)F)ccc4[nH]3)c2)c1 | 92 | 99 | 41
34 | CC(C)CNCc1ccc(-c2ccccc2CN(C(=O)NCCc2ccccc2)C2CCN(Cc3ccccc3)CC2)cc1.O=C(O)C(F)(F)F | 98 | 94 | 89
35 | Cc1cc(NC(=O)c2ccsc2)ccc1OC1CCN(Cc2ccc(F)cc2)CC1.O=C(O)C(F)(F)F | 83 | 47 | 9
36 | CC(C)c1ccc(C=CC(=O)N2CCC(CCN3CCC(c4c[nH]c5ccccc45)CC3)CC2)cc1 | 93 | 11 | 85
37 | CCCC(C)N(Cc1ccc(C(C)(C)C)cc1)C(=O)c1ccc(OC)cc1 (stereo not given) | 100 | 98 | 7
38 | O=C(Nc1ccccc1)Nc1cccc(-c2nn3c(OCC4CCCCN4)cccc3c2-c2ccncc2)c1 (stereo not given) | 97 | 82 | 9
39 | COc1ccc2nccc(CCC3(O)CCC(NCc4cc5c(cc4F)SCC(=O)N5)CC3)c2c1 (stereo not given) | 87 | 48 | 9
40 | O=C(O)C(F)(F)F.c1ccc(CN2CCC(NCc3ccccc3-c3cccc(CNCc4ccc5c(c4)OCO5)c3)CC2)cc1 | 100 | 69 | 37

Row | SMILES | Inhibition (Plasmodium falciparum [1]) [%] | Inhibition (Plasmodium falciparum [2]) [%] | Inhibition (HepG2) [%]
41 | COc1cc2c(cc1CCNCCCCNCCc1cc3c(cc1OC)CCCC3)CCCC2.CS(=O)(=O)O | 100 | 36 | 100
42 | O=C1CC(C(=O)Nc2cccc(-c3cccc(-c4nc5ccccc5[nH]4)c3)c2)c2ccccc2N1 (stereo not given) | 84 | 32 | 0
43 | NC(=O)CCC(NC(=O)CNC(=O)Nc1cccc(C(F)(F)F)c1)C(=O)O (stereo not given) | 97 | 93 | 1
44 | O=C(Cn1c(CCc2cccc(F)c2F)nc(=O)c2ccccc21)N(CCCN1CCCCC1)Cc1ccc(-c2ccc(C(F)(F)F)cc2)cc1.O=C(O)C(O)C(O)C(=O)O | 100 | 94 | 100
45 | Cc1cc(NCCCCCCNc2cc(C)nc3c(C)cccc23)c2cccc(C)c2n1.Cl | 100 | 9 | 23
46 | O=C(Nc1cccc(C(F)(F)F)c1)c1ccc(S(=O)(=O)NC2CCN(CC3CCCCC3)C2)cc1.O=C(O)C(F)(F)F (stereo not given) | 92 | 0 | 16
47 | COc1ccc(CN(C)CCCOc2ccc(NC(=O)c3cccc4c(=O)c5cccc(C)c5[nH]c34)cc2)cc1OC | 96 | 62 | 3
48 | Clc1ccc(-c2cnc3ccc(NCc4ccncc4)nn23)cc1 | 98 | 98 | 25
49 | FC(F)(F)c1ccc2[nH]c(-c3cccc(-c4cccc(CNCc5cnn(-c6ccccc6)n5)c4)c3)nc2c1.O=C(O)C(F)(F)F | 100 | 28 | 6
50 | COc1cccc(OC)c1OCCCOc1c(C)nc(N)nc1N.Cl | 97 | 0 | 31
51 | CC(C)CNC(=O)c1ccnc(-c2ccc(CNCCCc3ccccc3)cc2)c1.O=C(O)C(F)(F)F | 99 | 22 | 12
52 | O=C(O)C(F)(F)F.O=S(=O)(NCCN1CCCC1)c1cccc(-c2cccc(CNCc3ccsc3)c2)c1 | 100 | 55 | 69
53 | CCCc1ccc(S(=O)(=O)NC2CCN(C(=O)Nc3ccc(I)cc3)CC2)cc1 | 97 | 0 | 8
54 | Cn1cccc1C(=O)C(=O)Nc1cccc(-c2ccc(-c3nc4cc(C(F)(F)F)ccc4[nH]3)cc2)c1 | 94 | 27 | 62
55 | Cl.N#Cc1ccc2c(c1)CCN(CCC1CCC(NC(=O)/C=C/c3cccc4cc[nH]c34)CC1)CC2 (stereo not given) | 89 | 29 | 22
56 | O=C(Nc1cccc(CN2CCCN(Cc3cccc(O)c3)CC2)c1)c1ccc2ccccc2c1.O=C(O)C(F)(F)F | 97 | 42 | 21
57 | COc1cccc(C(=O)NCc2nnc(S)n2-c2ccc(Cl)c(Cl)c2)c1 | 100 | 100 | 0
58 | CCCCCCN(CCCCCC)CC(O)c1cc(-c2ccc(Cl)cc2)nc2c(C)cc(C)cc12 (stereo not given) | 98 | 98 | 27
59 | COc1cccc(CC(=O)N2CCC(n3c(C)nc4ccc(C)cc43)CC2)c1 | 100 | 99 | 1
60 | COc1cc(OC)nc(C(Sc2ccc(NC(=O)c3cccs3)cc2)c2ccccc2)n1 (stereo not given) | 97 | 96 | 7
